Source: PubChem BioAssay (several laboratories)
GalR3 antagonist: human GalR3 antagonism | inhibition, % at 3 µM | AID 651719 | HEK293 GalR3-CNG cAMP membrane potential fluorescence; galR3 body fused to GalR1 C-terminus | hit rate 0.44% among 360,000;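 active means inhibition above the screen-wide average plus 3 SD, cut at about 13% in these data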;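 further: forskolin and galanin both at EC90 stimulate the cells; cAMP rise reported by CNG channel membrane potential dye signal; 0% = forskolin plus galanin with DMSO and 100% = forskolin alone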
Target sequence (O60755 1-299 limits assumed): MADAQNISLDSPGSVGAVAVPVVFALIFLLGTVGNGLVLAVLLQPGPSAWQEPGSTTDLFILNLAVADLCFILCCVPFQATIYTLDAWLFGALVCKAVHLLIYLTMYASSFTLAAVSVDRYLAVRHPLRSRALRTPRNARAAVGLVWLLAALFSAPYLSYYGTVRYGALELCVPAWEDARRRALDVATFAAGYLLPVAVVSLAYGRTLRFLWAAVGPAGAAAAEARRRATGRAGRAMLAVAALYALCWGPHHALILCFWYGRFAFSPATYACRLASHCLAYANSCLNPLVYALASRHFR
COUP-TFII inh: blocks human COUP-TFII nuclear receptor | P24468 | HEK293T NGFI-A luciferase reporter, luminescence | inhibition, % at 8.6 µM | hit rate 0.7% among 370,000 | AID 686940;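 active means inhibition above a per-plate cutoff, mean inhibition of test wells between control levels plus 3 SD, cut at about 38% in these data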;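 further: cells cotransfected with COUP-TFII expression vector driving the NGFI-A reporter; 0% = median of COUP-TF2 test wells and 100% = reporter-only cells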
Gli-Sufu antag: Gli-Sufu pathway antagonism. inhibition, % at 5 µM. hit rate 0.74% among 340,000. Sufu-KO-LIGHT fibroblasts, Gli luciferase reporter luminescence;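 active means inhibition above about 55%, limit read from the data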;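 further: 0% = DMSO-treated cells and 100% = wells with medium but no cells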
Cardio protect: myocardial damage modulation in H9c2 cells; H9c2 cardiomyocytes, H2O2 injury protection, ATPLite, 2 h; hit rate 0.63% among 360,000; protection from H2O2 cell death, % at 20 µM; AID 588492;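 active means compounds giving at least 50% protection of heart cells from peroxide-induced death in the single-dose screen, raw or plate-pattern-corrected value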;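 further: 0% = DMSO wells with peroxide and 100% = DMSO wells without peroxide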
SMARCA2 act: increases SMARCA2 function in MMTV reporter cells; activation, % at 9.1 µM; MG213 cells, MMTV-luciferase reporter, dexamethasone, overnight; AID 652017; hit rate 1% among 370,000; in the data active means activation above about 7.8%;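 further: 0% = vehicle wells and 100% = reference activator wells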
GAA850 FXN act: increases GAA850 frataxin promoter reporter activity; activation, % at 6 µM; hit rate 0.56% among 360,000; HEK293 lucGAA850 FXN promoter luciferase reporter, 24 h; percent of 10 µM SAHA response; AID 540364;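 active means activation above the average of all compounds screened plus 3 SD, cutoff fixed separately per campaign, cut at about 7.5% in these data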;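 further: 0% = DMSO wells and 100% = 10 µM SAHA wells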
GAA30 FXN cntr: activates GAA30 frataxin promoter, counter-screen for GAA850 activators | activation, % at 6 µM | hit rate 66% among 1,900 | shares compounds with GAA850 FXN act | HEK293 lucGAA30 FXN promoter luciferase, 24 h; DMSO = 0%, 5 µM ipriflavone = 100%;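 active means mean activation above the mean of solvent-only control wells plus 3 SD, cut at about 22% in these data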;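 further: counterscreen of GAA850 promoter hits where activity marks nonselective or luminescence artifacts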
FXN GAA850 conf: GAA850 FXN promoter activation confirmation | shares compounds with GAA850 FXN act | activation, % at 6 µM | hit rate 86% among 1,900 | AID 588351 | HEK293 lucGAA850 FXN promoter luciferase reporter, 24 h; 100% = activation by SAHA;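 active means mean activation above a set limit taken from the primary screen, cut at about 8% in these data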;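 further: 0% = DMSO wells and 100% = 10 µM SAHA wells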
* hit, by the source's call; . = no result shown. Sampled rows, rich in hits. Any-hit rate of the full collection: about 3.4%.

SMILES | GalR3 antagonist | COUP-TFII inh | Gli-Sufu antag | Cardio protect | SMARCA2 act | GAA850 FXN act | GAA30 FXN cntr | FXN GAA850 conf
C=C(C)Cn1c(SCC(=O)N/N=C(\C)c2ccc([N+](=O)[O-])cc2)nnc1-c1ccc(Br)cc1 | . | 4 | . | . | -7 | . | . | .
CCCNC(=O)C1(C)CCN(Cc2csc3ccccc23)C1 (stereo not drawn) | -7 | 4 | . | 2 | -3 | -1 | . | .
Cc1ccc(O)c(-n2nc3ccccc3n2)c1 | -4 | -31 | -24 | -12 | 3 | 9.2* | 114* | 35*
COc1ccc(C(=O)O/N=C(\N)c2ccccc2)cc1 | -11 | -46 | -78 | -18 | 1 | 0 | . | .
Oc1ccc2ccccc2c1C=Nn1c(-c2n[nH]c3c2CCC3)n[nH]c1=S | . | -2 | . | . | -5 | . | . | .
O=C1[C@H]2[C@@H](c3ccc(Cl)cc3)N3C(=O)N(c4cccc(Cl)c4)C(=O)[C@@]3(Cc3ccc(Cl)cc3)[C@H]2C(=O)N1C1CCCCC1 | -4 | -15 | -8 | -4 | 1 | 9.6* | 23* | 10*
COc1cc(C(=O)Nc2nc3ccccc3[nH]2)ccc1OC(F)F | -2 | 15 | -31 | -21 | 4 | 9.6* | 86* | 36*
Cc1cccc(N=Nc2ccc(O)c3ncccc23)c1 | -4 | 3 | -2 | 8 | 1 | 12* | -102 | -32
Cc1ccc2c(CN3CCC(C)CC3)cc(=O)oc2c1 | -7 | -40 | -65 | -1 | 6 | 8.6* | 125* | 46*
CCC(=O)N/N=C/c1ccc(-c2ccc([N+](=O)[O-])cc2)o1 | -5 | -10 | -5 | 8 | 0 | 4 | . | .
Cn1cc(C2=C(c3ccc(Cl)cc3Cl)C(=O)NC2=O)c2ccccc21 | -3 | 3 | 6 | 31 | -4 | 12* | 10 | 9.2*
CCOC(=O)CC[C@@]1(C(=O)OCC)C[C@@H](CC(=O)N2CCN(C(=O)c3ccco3)CC2)C(=O)N2CCCC=C21 | . | -3 | . | . | 0 | . | . | .
O=C1C=CC(=C(c2ccc(O)cc2)c2ccc(O)cc2)C=C1 | -4 | 31 | 1 | 16 | -7 | 8.6* | 29* | 37*
Cc1ccc(N2C(=O)N3[C@H](c4ccc(Cl)cc4)[C@@H]4C(=O)N(C5CCCCC5)C(=O)[C@@H]4[C@]3(Cc3ccccc3)C2=O)cc1 | -8 | 7 | -11 | -4 | -1 | 12* | 43* | 17*
O=C1CN(c2nc(-c3cccs3)nc3sc4c(c23)CCCC4)CCN1 | -4 | -55 | -25 | 8 | 6 | 9.3* | 49* | 23*
COc1ccc(/C=N/N2CCN(c3ccccc3OC)CC2)cc1OC | -6 | -2 | -10 | -2 | 5 | 3 | . | .
Cc1cc(C)n2c(NC3CCCC3)c(-c3ccc(F)cc3)nc2n1 | -7 | 6 | . | . | 1 | . | . | .
C[C@H](CO)N1C[C@H](C)[C@H](CN(C)S(=O)(=O)c2cccs2)Oc2ccc(NC(=O)Nc3ccc4c(c3)OCO4)cc2CC1=O | 1 | -5 | -5 | 15 | 0 | 10* | 21 | 11*
CC(C)C[C@@]12C(=O)N(c3cccc(Cl)c3)C(=O)N1[C@H](c1ccc(Br)cc1)[C@@H]1C(=O)N(C(C)(C)C)C(=O)[C@@H]12 | -3 | -5 | 11 | -4 | -1 | 15* | 33* | 18*
Cc1cc2nc(-c3ccc(Cl)cc3)c(Cc3ccsc3)n2c(C)c1Br | -7 | 1 | . | . | -1 | . | . | .
CN1CCN(c2ccccc2NC(=O)c2cccc([N+](=O)[O-])c2)CC1 | -4 | -5 | 4 | -1 | 0 | 2 | . | .
Cc1nc2ccccc2c2oc(C(=O)NCc3ccccn3)cc12 | -7 | 22 | 8 | -1 | -2 | -1 | . | .
O=c1c2c([nH]c3ccc(Br)cc13)CCCC2 | -2 | 5 | 8 | -4 | -1 | 0 | . | .
C#CC[N+](C)(C)CCCCCCCC | -4 | 5 | 21 | 0 | -1 | -2 | . | .
CCC1SC(C)C/C(=N/NC(N)=O)C1C (stereo not drawn) | 3 | 15 | 8 | -3 | 2 | -3 | . | .
SMILES | GalR3 antagonist | COUP-TFII inh | Gli-Sufu antag | Cardio protect | SMARCA2 act | GAA850 FXN act | GAA30 FXN cntr | FXN GAA850 conf
CNC(=O)CN(c1ccc(C23CC4CC(CC(C4)C2)C3)cc1)S(C)(=O)=O | -3 | 0 | 9 | -13 | -3 | 7.6* | 26* | 15*
Cc1cc(O)c(NC(=O)c2cccc([N+](=O)[O-])c2)cc1C | -4 | -10 | -2 | 3 | 4 | 7.6* | 91* | 31*
CCN(CC(=O)Nc1ccc(NC(C)=O)cc1)C(=O)CCCc1nc2ccccc2c(=O)[nH]1 | -4 | -11 | -4 | 11 | 2 | 1 | . | .
COc1ccc(OC)c(-c2cc(C(=O)Nc3c(C)nn(Cc4ccccc4)c3C)no2)c1 | 5 | 11 | 33 | 0 | -2 | 7.8* | 8 | 13*
CCOC(=O)c1sc(=NC(=O)c2ccccc2Br)n(C)c1C | 0 | -53 | -119 | -4 | 5 | 11* | 106* | 29*
CCOc1ccc(-n2c(SCC(=O)Nc3cccc4ccccc34)nnc2-c2ccncc2)cc1 | . | -16 | . | . | -6 | . | . | .
Cc1ccccc1Nc1nc(N)nc(-c2oc3ccccc3c2C)n1 | -3 | -23 | -43 | 2 | 3 | 8.6* | 101* | 52*
O=[N+]([O-])c1ccc(-c2cn3ccccc3n2)cc1 | -3 | -70 | -67 | -8 | 7 | 9.2* | 108* | 50*
COc1ccc(-c2cc(C(=O)NCC3CCCO3)c3cc(C)ccc3n2)cc1 (stereo not drawn) | -2 | -7 | -54 | 2 | 3 | 7.6* | 68* | 22*
CCC(Oc1ccc(C)cc1)C(=O)Nc1ccc2c(c1)n(C)c(=O)n2C (stereo not drawn) | 5 | -31 | 23 | -2 | -4 | 2 | . | .
COc1cc2cc(C#N)c(SCC(=O)N3CCOCC3)nc2cc1OC | -1 | -31 | -13 | 13 | 6 | 7 | . | .
CC1(C2CC2)NC(=O)N(CC(=O)Nc2ccc(SC(F)F)cc2)C1=O (stereo not drawn) | 4 | -26 | -5 | -4 | -1 | 2 | . | .
CN=c1scc(-c2ccccc2F)n1/N=C/c1ccc(O)c(O)c1O | -3 | 21 | -30 | -13 | -1 | -1 | . | .
O=C(Nc1ccc(Cl)c(Cl)c1)c1cccc2c1-c1ccccc1C2=O | . | -10 | . | . | 1 | . | . | .
OC1CCN(C(c2ccc3ncccc3c2)c2nnnn2C2CCCCC2)CC1 (stereo not drawn) | -9 | -1 | -5 | 2 | 7 | 7.8* | 8 | 8
